Measured values: PubChem BioAssay (NCI)
About 83,000 compounds went through this panel and 20% of them were active in at least one assay; those are over-represented in the sample as a whole.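 Each cell line was grown in a 96-well plate and treated with one concentration of compound for 48 hours. Values below 10 were considered active.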 Unmarked numbers belong to inactive results. Calls of active or inactive are those of the source.

Tested on: CCRF-CEM leukemia
Assay: NCI-60 one-dose screen, 48 h (100 = growth as untreated, 0 = no growth, -100 = all killed)
Conditions: 10 µM unless noted

| SMILES | growth |
| --- | --- |
| CCCCCCCC[C@@H]1N[C@@H](C(=O)OC)Cc2c1[nH]c1ccccc21 | 92.3% |
| COC(=O)c1cc(N=C2NC(=O)/C(=C/C=C/c3ccccc3)S2)ccc1O | 20.7% |
| CSc1nnc(-c2cc3c([nH]c4ccccc43)c(-c3cccc(O)c3)n2)n1-c1ccccc1 | 21.8% |
| Cc1ccc(-c2nc([P+](c3ccccc3)(c3ccccc3)c3ccccc3)c(S(=O)(=O)c3ccc(C)cc3)o2)cc1 | -6.52% (active) |
| O=S(=O)(NCCNc1nccc(-c2c(-c3ccc(F)c(O)c3)nc3occn23)n1)c1ccc(Cl)cc1 | 70.7% |
| COc1ccc2c(c1)c(-c1nc(-c3c[nH]c4ccncc34)cs1)cn2C | -45.2% (active) |
| CC(C)c1ccc(C(=O)Nc2nc3ccc(O)c(CN(C)C)c3s2)cc1 | 73.5% |
| O=C1Nc2ccccc2/C1=C/c1nc2ccccc2c(=O)[nH]1 | 55.8% |
| O=C(c1ccccc1)c1ccc(C2CCCCC2)cc1 | 96.2% |
| C=CC(=O)N1CCN(c2cccc(Oc3nccc(Nc4nnc(-c5ccc(Br)cc5)s4)n3)c2)CC1 | 69.5% |
| O=C1C(Cl)=C(Nc2ccc(S(=O)(=O)N3CCOCC3)cc2)C(=O)c2ccccc21 | 6.98% (active) |
| CCOC(=O)C1=C(C)NC(=O)NC1c1c(Cl)n(CCCl)c2ccccc12 (configuration not stated) | -54.5% (active) |
| CCCC/C=C/[C@@H]1C[C@H]1CCO | 101% |
| C=C(CBr)[C@@H]1CC[C@]2(C(=O)O)CC[C@]3(C)[C@H](CC[C@@H]4[C@@]5(C)CCC(=O)C(C)(C)[C@@H]5CC[C@]43C)[C@@H]12 | 50.3% |
| CC/C=C\C[C@H](O)C/C=C1/C(=O)C=C[C@@H]1C/C=C\CCCC(=O)N(C)C | 0.876% (active) |
| CNC(=O)c1[nH]cc(-c2ccc(OC)cc2)c1-c1cc(OC)c2c(c1OC)OCO2 | 101% |
| O=C(/C=C/c1cccs1)Nc1ncc(Cc2ccccc2F)s1 | 14.4% |
| CCCn1cc2c(=O)nc3sc(Cc4ccccc4)c(C)n3c2n1 | 92.3% |
| CCC(C)N(CCNc1cc(OC)cc2cccnc12)CC(C)C (configuration not stated) | 90.9% |
| C1CCC([PH+](C2CCCCC2)C2CCCCC2[PH+](C2CCCCC2)C2CCCCC2)CC1.[Au].[CH-]1CCCCC1C1CCCC[N-]1 (configuration not stated) | 2.23% (active) |

| SMILES | growth |
| --- | --- |
| O=C1/C(=C/c2ccccc2Br)COc2ccc(O)cc21 | 3.07% (active) |
| O=C(Nc1ccccc1O)c1ccc(CNC(=O)c2sccc2Nc2ccnc(C(F)(F)F)c2)cc1 | 10.8% |
| N#Cc1c(-c2ccc(Cl)cc2)nc(NN2C(=O)c3ccccc3C2=O)nc1N1CCOCC1 | 103% |
| O=C(OC(CO)C(=O)NC12CC3CC(CC(C3)C1)C2)c1ccc(Cl)cc1 (configuration not stated) | 88.8% |
| COc1ccc(/C=N/C2=C(C#N)C(c3ccccc3)c3ccc4ccccc4c3O2)cc1 (configuration not stated) | 9.58% (active) |
| CC(C)c1ccc(C(=O)Nc2sc3c(c2C(N)=O)CCC(=O)C3)cc1 | 2.5% (active) |
| N=C(N)c1ccc(-c2ccc(-c3ccc(Cl)cc3Cl)s2)cc1 | -3.15% (active) |
| O=C(/C=C/c1cccc(Cl)c1)c1ccc(Nc2nc(Nc3ccc(F)cc3)nc(Nc3ccc(Cl)cc3)n2)cc1 | 103% |
| COc1c(B(O)O)cccc1-c1nc2c(F)cc3[nH]ncc3c2c2c1CCCC2 | 13.9% |
| N#Cc1ccc(O)c(C2=NCC(c3ccccc3)O2)c1 (configuration not stated) | 28.1% |
| COC(=O)c1nc(-c2ccccc2)oc1S(=O)(=O)Cc1ccccc1 | -6.08% (active) |
| OCCn1cc(-c2nc(-c3c[nH]c4ncccc34)cs2)c2cc(F)ccc21 | 56% |
| O=[N+]([O-])c1cccc(-c2nc3cc4nc5ccccc5[nH]c4cc3n2)c1 | 111% |
| CN(C)c1ccc(C(=O)OCCCCCCl)cc1 | 122% |
| CC(C)COc1nc2c(c(=O)n(C)c(=O)n2C)n1C | 97.5% |
| Nc1nc(-c2ccc(Cl)cc2)nc2c1sc(=S)n2-c1ccccc1 | 85.4% |
| Cc1ccc(NC(=O)c2sc3nc(C)c(Br)c(C)c3c2N)cc1 | 94.7% |
| Cc1cc(N2CCCCC2)cc(C)c1-c1csc(NC(=O)c2ccncc2)n1 | 47.3% |
| CCN1C(=S)N(c2ccccc2)C2C1NN=c1s/c(=C3\C(=O)N(C(C)C)c4ccccc43)c(=O)n12 (configuration not stated) | 93.1% |
| O=C(N(c1ccccc1)c1ccccc1)n1cc(I)c2nc(Cl)nc(Cl)c21 | 4.32% (active) |

Tested on: MOLT-4 leukemia
Assay: as above
Conditions: 10 µM unless noted

| SMILES | growth |
| --- | --- |
| CCCCCCCC[C@@H]1N[C@@H](C(=O)OC)Cc2c1[nH]c1ccccc21 | 93% |
| CSc1nnc(-c2cc3c([nH]c4ccccc43)c(-c3cccc(O)c3)n2)n1-c1ccccc1 | 26.6% |
| Cc1ccc(-c2nc([P+](c3ccccc3)(c3ccccc3)c3ccccc3)c(S(=O)(=O)c3ccc(C)cc3)o2)cc1 | -3.24% (active) |
| COc1ccc2c(c1)c(-c1nc(-c3c[nH]c4ccncc34)cs1)cn2C | -42.8% (active) |
| CC(C)c1ccc(C(=O)Nc2nc3ccc(O)c(CN(C)C)c3s2)cc1 | 62.7% |
| O=C(c1ccccc1)c1ccc(C2CCCCC2)cc1 | 104% |
| C=CC(=O)N1CCN(c2cccc(Oc3nccc(Nc4nnc(-c5ccc(Br)cc5)s4)n3)c2)CC1 | 70.6% |
| O=C1C(Cl)=C(Nc2ccc(S(=O)(=O)N3CCOCC3)cc2)C(=O)c2ccccc21 | 5.92% (active) |
| CCCC/C=C/[C@@H]1C[C@H]1CCO | 103% |
| CC/C=C\C[C@H](O)C/C=C1/C(=O)C=C[C@@H]1C/C=C\CCCC(=O)N(C)C | 6.69% (active) |
| CNC(=O)c1[nH]cc(-c2ccc(OC)cc2)c1-c1cc(OC)c2c(c1OC)OCO2 | 109% |
| O=C(/C=C/c1cccs1)Nc1ncc(Cc2ccccc2F)s1 | 26% |
| CCCn1cc2c(=O)nc3sc(Cc4ccccc4)c(C)n3c2n1 | 78% |
| C1CCC([PH+](C2CCCCC2)C2CCCCC2[PH+](C2CCCCC2)C2CCCCC2)CC1.[Au].[CH-]1CCCCC1C1CCCC[N-]1 (configuration not stated) | -6.51% (active) |
| O=C1/C(=C/c2ccccc2Br)COc2ccc(O)cc21 | 27.2% |
| O=C(Nc1ccccc1O)c1ccc(CNC(=O)c2sccc2Nc2ccnc(C(F)(F)F)c2)cc1 | 12.1% |

| SMILES | growth |
| --- | --- |
| N#Cc1c(-c2ccc(Cl)cc2)nc(NN2C(=O)c3ccccc3C2=O)nc1N1CCOCC1 | 97.8% |
| O=C(OC(CO)C(=O)NC12CC3CC(CC(C3)C1)C2)c1ccc(Cl)cc1 (configuration not stated) | 98.7% |
| COc1ccc(/C=N/C2=C(C#N)C(c3ccccc3)c3ccc4ccccc4c3O2)cc1 (configuration not stated) | 19.2% |
| CC(C)c1ccc(C(=O)Nc2sc3c(c2C(N)=O)CCC(=O)C3)cc1 | -8.16% (active) |
| N=C(N)c1ccc(-c2ccc(-c3ccc(Cl)cc3Cl)s2)cc1 | -24.3% (active) |
| O=C(/C=C/c1cccc(Cl)c1)c1ccc(Nc2nc(Nc3ccc(F)cc3)nc(Nc3ccc(Cl)cc3)n2)cc1 | 94% |
| N#Cc1ccc(O)c(C2=NCC(c3ccccc3)O2)c1 (configuration not stated) | 18.7% |
| COC(=O)c1nc(-c2ccccc2)oc1S(=O)(=O)Cc1ccccc1 | -9.29% (active) |
| OCCn1cc(-c2nc(-c3c[nH]c4ncccc34)cs2)c2cc(F)ccc21 | 54.5% |
| O=[N+]([O-])c1cccc(-c2nc3cc4nc5ccccc5[nH]c4cc3n2)c1 | 92.9% |
| CN(C)c1ccc(C(=O)OCCCCCCl)cc1 | 86.1% |
| CC(C)COc1nc2c(c(=O)n(C)c(=O)n2C)n1C | 93.3% |
| Nc1nc(-c2ccc(Cl)cc2)nc2c1sc(=S)n2-c1ccccc1 | 82.8% |
| Cc1ccc(NC(=O)c2sc3nc(C)c(Br)c(C)c3c2N)cc1 | 90% |
| Cc1cc(N2CCCCC2)cc(C)c1-c1csc(NC(=O)c2ccncc2)n1 | 43.7% |
| O=C(N(c1ccccc1)c1ccccc1)n1cc(I)c2nc(Cl)nc(Cl)c21 | 2.48% (active) |
